Data on twelve compounds can be found in PubChem BioAssay (NCATS).

Inconclusive results are not listed. A number with no mark means an inactive call. The source made the active and inactive calls. The call rests on the fitted dose curve; in most records, active means well fitted curve in the direction sought with a large enough effect; inconclusive means small, poorly fitted or top-dose-only effect, or another doubt; inactive means no such curve, though single readings can be large; an effect the other way counts as inactive or inconclusive.

Assay [1] has as its system CRL-7250. In words: Cytotoxic Profiling of Annotated Libraries Using Quantitative High-Throughput Screening (AID 1296008). Further: nearly all actives have a fitted effect of over 60% in size. Further: potency means the concentration at half of the fitted maximal effect. On max response: on the % scale 0 is the no-effect control and ±100 the full control effect. The following applies: Five cell lines viability, CellTiter-Glo ATP luminescence, 48-72 h; max response: hits give low values. In short, it runs like this: (§1)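 Compounds were pin-transferred onto cells and incubated 48 or 72 hr at 37 degree Celsius, 95% humidity. CellTiter-Glo was added, plates sat 10 min at room temperature, then ATP-coupled luminescence was imaged as the viability read-out.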

In assay [2] the test system is HEK293. The assay is described as above. The settings on record: Five cell lines viability, CellTiter-Glo ATP luminescence, 48-72 h; max response: hits give low values. In short, it runs like this: as §1
The subject of assay [3] is HaCat. The assay is described as above. The following applies: Five cell lines viability, CellTiter-Glo ATP luminescence, 48-72 h; max response: hits give low values. Summed up: as §1
Assay [4] concerns KB-3-1. The assay is described as above. The settings on record: Five cell lines viability, CellTiter-Glo ATP luminescence, 48-72 h; max response: hits give low values. Summed up:
as §1

The test system of assay [5] is NIH3T3. The description is as above. The following applies: Five cell lines viability, CellTiter-Glo ATP luminescence, 48-72 h; max response: hits give low values. In short, it runs like this: as §1
In assay [6] the test system is HACAT. In words: qHTS assay to identify novel small-molecules to repurpose for Merkel cell carcinoma treatment (AID 1296009). Further: nearly all actives have a fitted effect of over 60% in size. The settings on record: MCC and control cell lines, CellTiter-Glo viability, 72 h; at 44.8 µM (top of the series) unless noted. In short, it runs like this:
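Cells exposed to NPC (8-point) and MIPE (11-point) compound dilutions for 72 hr at 37 degree celsius; viability read by CellTiter-Glo luminescence, normalized to no-cell and DMSO in-plate controls.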

The test system of assay [7] is C33A. In words: Primary qHTS to identify gynecologic anti-cancer compounds using libraries of approved drugs and bioactive compounds (AID 1345084). Further: on the % scale 0 is the no-effect control and ±100 the full control effect; nearly all actives have a fitted effect of over 55% in size. The following applies: Gynecologic cancer cell panel viability, ATPlite luminescence, 48 h; series mostly up to 57.5 µM. Summed up:
(§2)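 Luminescence from the ATPlite ATP-monitoring reagent indicates viable cell number; lower signal means cytotoxicity. Cells received compound 16 h after seeding and were exposed for 48 h across five concentrations.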

For assay [8], the system named is CAOV3. The description is as above. The following applies: Gynecologic cancer cell panel viability, ATPlite luminescence, 48 h; series mostly up to 57.5 µM. Summed up:
as §2

Assay [9] concerns CASKI. The assay is described as above. The following applies: Gynecologic cancer cell panel viability, ATPlite luminescence, 48 h; series mostly up to 57.5 µM. In short, it runs like this: as §2
Assay [10] relates to Es-2. The description is as above. The settings on record: Gynecologic cancer cell panel viability, ATPlite luminescence, 48 h; series mostly up to 57.5 µM. Summed up:
as §2

For assay [11], the system named is HeLa. The description is as above. The following applies: Gynecologic cancer cell panel viability, ATPlite luminescence, 48 h; series mostly up to 57.5 µM. In short, it runs like this: as §2
The test system of assay [12] is Hek293T. The assay is described as above. The following applies: Gynecologic cancer cell panel viability, ATPlite luminescence, 48 h, control line for the selectivity index; series mostly up to 57.5 µM. In short, it runs like this:
as §2

Assay [13] relates to JEG-3. Described as above. The settings on record: Gynecologic cancer cell panel viability, ATPlite luminescence, 48 h; series mostly up to 57.5 µM. Summed up: as §2
For assay [14], the system named is OV90. The description is as above. The settings on record: Gynecologic cancer cell panel viability, ATPlite luminescence, 48 h; series mostly up to 57.5 µM. Summed up: as §2

For `C/C(=C\CC[C@H](CO)[C@@H]1CC[C@]2(C)C3=C(CC[C@@]12C)[C@@]1(C)CCC(=O)C(C)(C)C1CC3)C(=O)O` (stereo partly drawn), the max response is -4.82% in [1], -7.09% in assay [2], 6.51% in assay [4] and -2.55% in assay [5]. Further, the compound was called inactive in [3] and in assay [9]. For the same compound, the outcome in [6] was “inactive [at 17.4 µM]”. The Potency entry in assay [7], in assay [8], in assay [10], in assay [11], in [12] and in assay [13] was “inactive” throughout. Besides, the Potency result in assay [14] is “inactive”.

As for `C=CCc1cc(OC)c(OC(C)C(O)c2ccc(O)c(OC)c2)c(OC)c1` (stereo not drawn), the max response in [1] is -6.23%; in assay [2], 0.874%; in assay [4], -7.75%; in assay [5], -6.43%. In addition, the compound was called inactive in [3], in assay [6] and in assay [9]. Also, the Potency result in assay [7], in assay [8], in assay [10], in assay [11], in assay [12] and in assay [13] was “inactive” each time. Also, the Potency result in [14] is “inactive”.

With `COc1c2cc(c(O[C@@H]3O[C@H](CO)[C@@H](O)[C@H](O)[C@H]3O)c1OC)CCCCC(O)CCc1ccc(O)c-2c1` (stereo partly drawn), the max response was 0.579% in assay [1], -2.25% in assay [2] and 1.47% in assay [5]. The compound was classed as inactive in assay [3], in [4] and in [9]. For the same compound, the outcome in assay [6] was “inactive [at 17.4 µM]”. For the same compound, the Potency result in [7], in assay [8], in assay [10], in [11], in [12] and in assay [13] was “inactive” throughout. Further, in assay [14], the Potency entry was “inactive”.

As to `CC(C)C1C(OC(=O)/C=C/c2ccccc2)CC2(C)OC2CCC2(C)OC2C1O` (stereo not drawn), the compound was called inactive in [1], in assay [3], in [6] and in assay [9]. Further, the figures for the max response in assay [2], in assay [4] and in assay [5] were -5.07%, 9.34% and -5.79%, respectively. The Potency result in [7], in [8], in assay [10], in assay [11], in assay [12] and in [13] was “inactive” throughout. Moreover, in assay [14], the Potency entry was “inactive”.

As for `C=Cc1ccc(O[C@@H]2O[C@H](CO[C@@H]3O[C@@H](C)[C@H](O)[C@@H](O)[C@H]3O)[C@@H](O)[C@H](O)[C@H]2O)cc1`, the max response in [1] was -5.44%; in [2] it was -5.77%; in assay [4] it was 6.98%; in assay [5], -1.18%. Besides, the call in assay [3] and in [9] was inactive. In assay [6], the outcome was “inactive [at 17.4 µM]”. The Potency result in assay [7], in assay [8], in assay [10], in assay [11], in assay [12] and in [13] was “inactive” throughout. Also, the Potency result in [14] was “inactive”.

In the case of `CC1C(O)C(O)C2C(C(=O)OCCc3ccc(O)cc3)=COC(O[C@@H]3O[C@H](CO)[C@@H](O)[C@H](O)[C@H]3O)C12` (stereo partly drawn), the call in assay [1], in assay [3] and in [9] was inactive. In addition, the max response in assay [2] was -0.685%; in [4] it was -9.14%; in [5], 2.97%. Further, in assay [6], the outcome was “inactive [at 17.4 µM]”. The Potency result in assay [7], in assay [8], in assay [10], in [11], in assay [12] and in assay [13] was “inactive” each time. In assay [14], the Potency result was “inactive”.

For the compound `COc1c(C)c(OCC=C(C)C)cc2c1CNC2=O`, the max response in assay [1] was -2.67%; in assay [2], -5.13%; in [4] it was -3.05%; in assay [5], -2.21%. Further, the result in assay [3], in assay [6] and in [9] was inactive. Moreover, the Potency entry in [7], in assay [8], in [10], in [11], in [12] and in assay [13] was “inactive” each time. Besides, in assay [14], the Potency entry is “inactive”.

`O=C(/C=C/c1ccc(O)c(O)c1)O[C@H]1[C@@H]2C=CO[C@@H](O[C@@H]3O[C@H](CO)[C@@H](O)[C@H](O)[C@H]3O)[C@@H]2[C@@]2(CO)O[C@@H]12`: the max response in assay [1] was -3.33%; in assay [2], -6.64%; in assay [5] it was -4.11%. Further, the compound was called inactive in assay [3], in [4] and in assay [9]. Moreover, the outcome in assay [6] is “inactive [at 17.4 µM]”. For the same compound, the Potency entry in assay [7], in [8], in assay [10], in [11], in assay [12] and in assay [13] was “inactive” in each case. In addition, the Potency result in assay [14] is “inactive”.

For `COC(=O)C(CC1(O)c2ccccc2N2C(=O)C(C)(C)N(O)C21)n1cnc2ccccc2c1=O` (stereo not drawn), the call in [1], in assay [3] and in assay [9] was inactive. Moreover, the max response was 3.97% in assay [2], 0.0146% in assay [4] and 2.61% in assay [5]. Besides, the outcome in assay [6] is “inactive [at 17.4 µM]”. Moreover, the Potency result in [7], in assay [8], in assay [10], in assay [11], in assay [12] and in [13] was “inactive” each time. In addition, the Potency entry in assay [14] was “inactive”.

As for `Cc1ccc(COC(=O)N2CC[C@@H](CNc3ncccn3)[C@@H](F)C2)cc1`, the max response was -0.943% in assay [1], -31.7% in [2], -17.2% in assay [4] and -18.5% in assay [5]. The result in assay [3], in assay [6] and in assay [9] was inactive. In addition, the Potency entry in assay [7], in assay [8], in [10], in assay [11], in assay [12] and in assay [13] was “inactive” in each case. Also, the Potency result in assay [14] is “inactive”.

On to `O=C(NC/C=C/CN1CCN(c2cccc(Cl)c2Cl)CC1)c1ccc(-c2ccccn2)cc1`, for which the max response in assay [1] is -4.15%; in assay [4] it was -2.38%; in [5], 2.53%. For the same compound, the Potency in [2] was 13 µM (active). Besides, the call in assay [3], in assay [6] and in [9] was inactive. For the same compound, the Potency result in assay [7], in assay [8], in assay [10], in assay [11], in [12] and in assay [13] was “inactive” each time. Moreover, the Potency entry in assay [14] was “inactive”.

Consider `C=C(C(=O)O)[C@@H]1CC[C@@]2(C)CCC[C@@](C)(O)[C@@H]2C1`, for which the max response in assay [1] is -2.07%; in assay [2], -3.93%; in [4], 5.56%; in assay [5], 1.2%. Also, the compound was classed as inactive in assay [3], in [6] and in assay [9]. In addition, the Potency result in [7], in assay [8], in [10], in [11], in assay [12] and in assay [13] was “inactive” in each case. For the same compound, the Potency result in [14] is “inactive”.
